What all share (design): species or system human, MV4-11 + K-562 + COLO205 + SK-N-BE2 + OVCAR-8
Test [1] deals with CDC42BPG. The note with it: read-out: apparent Kd, n = 1.
Test [2] relates to EGFR. As to conditions: read-out: apparent Kd; compound concentrations: 100 nM and 1000 nM (sheet 'Samples'), CATDS: 0.39562285113590601; n = 1.
For test [3], the system named is FLT3. The note with it: read-out: apparent Kd; compound concentrations:100 nM and 1000 nM (sheet 'Samples'); n = 1.
The subject of test [4] is CDC42BPA. As to conditions: read-out: apparent Kd; compound concentrations:100 nM and 1000 nM (sheet 'Samples'); n = 1.
Test [5] has as its system CDC42BPB. As to conditions: read-out: apparent Kd; compound concentrations:100 nM and 1000 nM (sheet 'Samples'); n = 1.
For test [6], the system named is CDKL5. As to conditions: read-out: apparent Kd, n = 1.
The test system of test [7] is GRK6. The note with it: read-out: apparent Kd; compound concentrations:100 nM and 1000 nM (sheet 'Samples'); n = 1.
The test system of test [8] is LATS1. As to conditions: read-out: apparent Kd; compound concentrations:100 nM and 1000 nM (sheet 'Samples'); n = 1.
In test [9] the test system is PKN1. The note with it: read-out: apparent Kd; compound concentrations:100 nM and 1000 nM (sheet 'Samples'); n = 1.
For test [10], the system named is PKN2. The note with it: read-out: apparent Kd; compound concentrations:100 nM and 1000 nM (sheet 'Samples'); n = 1.
In test [11] the test system is PKN3. The note with it: read-out: apparent Kd; compound concentrations:100 nM and 1000 nM (sheet 'Samples'); n = 1.
In test [12] the test system is PRKAA1. The note with it: read-out: apparent Kd; compound concentrations:100 nM and 1000 nM (sheet 'Samples'); n = 1.
Test [13] relates to PRKACA. As to conditions: read-out: apparent Kd; compound concentrations:100 nM and 1000 nM (sheet 'Samples'); n = 1.
The subject of test [14] is PRKACB. As to conditions: read-out: apparent Kd; compound concentrations:100 nM and 1000 nM (sheet 'Samples'); n = 1.
For test [15], the system named is PRKAG1. As to conditions: read-out: apparent Kd; compound concentrations:100 nM and 1000 nM (sheet 'Samples'); n = 1.
For test [16], the system named is PRKAG2. As to conditions: read-out: apparent Kd; compound concentrations:100 nM and 1000 nM (sheet 'Samples'); n = 1.
For test [17], the system named is PRKCA. As to conditions: read-out: apparent Kd; compound concentrations:100 nM and 1000 nM (sheet 'Samples'); n = 1.
For test [18], the system named is PRKCD. As to conditions: read-out: apparent Kd; compound concentrations:100 nM and 1000 nM (sheet 'Samples'); n = 1.
Test [19] deals with PRKG1. The note with it: read-out: apparent Kd; compound concentrations:100 nM and 1000 nM (sheet 'Samples'); n = 1.
For test [20], the system named is PRKX;PRKY. As to conditions: read-out: apparent Kd; compound concentrations:100 nM and 1000 nM (sheet 'Samples'); n = 1.
The test system of test [21] is ROCK1. As to conditions: read-out: apparent Kd; compound concentrations:100 nM and 1000 nM (sheet 'Samples'); n = 1.
Test [22] deals with ROCK2. The note with it: read-out: apparent Kd; compound concentrations:100 nM and 1000 nM (sheet 'Samples'); n = 1.
The subject of test [23] is RPS6KA5. As to conditions: read-out: apparent Kd; compound concentrations:100 nM and 1000 nM (sheet 'Samples'); n = 1.
In test [24] the test system is RPS6KB1. As to conditions: read-out: apparent Kd; compound concentrations:100 nM and 1000 nM (sheet 'Samples'); n = 1.
The test system of test [25] is CAMK2B. As to conditions: read-out: apparent Kd; compound concentrations: 100 nM and 1000 nM (sheet 'Samples'), CATDS: 0.26217327719794398; n = 1.
Test [26] deals with CAMK2D. The note with it: read-out: apparent Kd; compound concentrations: 100 nM and 1000 nM (sheet 'Samples'), CATDS: 0.25731079955705399; n = 1.
The subject of test [27] is CDK10. The note with it: read-out: apparent Kd; compound concentrations: 100 nM and 1000 nM (sheet 'Samples'), CATDS: 0.15001944527595701; n = 1.
Test [28] deals with FN3K. As to conditions: read-out: apparent Kd; compound concentrations: 100 nM and 1000 nM (sheet 'Samples'), CATDS: 0.12433120780871; n = 1.
For test [29], the system named is ICK. As to conditions: read-out: apparent Kd; compound concentrations: 100 nM and 1000 nM (sheet 'Samples'), CATDS: 0.14025095323079101; n = 1.
For test [30], the system named is MAPK1. The note with it: read-out: apparent Kd; compound concentrations: 100 nM and 1000 nM (sheet 'Samples'), CATDS: 0.154787589884953; n = 1.
In test [31] the test system is CDC42. As to conditions: read-out: apparent Kd; compound concentrations: 100 nM and 1000 nM (sheet 'Samples'), CATDS: 0.48931368679936299; n = 1.
The subject of test [32] is MAPK11. As to conditions: read-out: apparent Kd; compound concentrations: 100 nM and 1000 nM (sheet 'Samples'), CATDS: 0.36528894613698598; n = 1.
Test [33] concerns MAPKAPK2. The note with it: read-out: apparent Kd; compound concentrations: 100 nM and 1000 nM (sheet 'Samples'), CATDS: 0.21813918573992899; n = 1.
The test system of test [34] is TNK2. As to conditions: read-out: apparent Kd; compound concentrations: 100 nM and 1000 nM (sheet 'Samples'), CATDS: 0.23701561839687901; n = 1.
Setting [35] is: compound concentrations:100 nM and 1000 nM (sheet 'Samples').

Where two headings read alike, the source gives them in different places.

Consider `CS(=O)(=O)CCNCc1ccc(-c2ccc3ncnc(Nc4ccc(OCc5cccc(C(F)(F)F)c5)cc4)c3c2)o1.Cl` [GW567808A], for which the potency estimated from few doses in test [1] (setting [35]) is 1820 nM; in test [2] it was 995 nM; in [3] it was 1430 nM.
With `COc1ccc(C[C@@H](CN)NC(=O)c2cc(Br)c(-c3ccnc4[nH]ccc34)s2)cc1.COc1ccc(C[C@@H](CN)NC(=O)c2cc(Br)c(-c3ccnc4[nH]ccc34)s2)cc1.Cl.Cl` [GSK1389063A], the potency estimated from few doses in test [4] is 757 nM; in test [5], 80.7 nM; in test [1] (setting [35]), 21.2 nM; in test [6] (setting [35]), 1370 nM; in [7], 93 nM; in [8] it was 287 nM. The potency estimated from few doses is 339 nM in test [9]; 897 nM in [10]; 921 nM in [11]; 1570 nM in [12]; 11.7 nM in test [13]; 23.5 nM in test [14]. Further, the potency estimated from few doses in test [15] is 976 nM; in [16], 863 nM; in [17], 2340 nM; in test [18] it was 1750 nM; in test [19] it was 27.3 nM; in test [20], 127 nM. Moreover, the potency estimated from few doses in [21] was 17.9 nM; in test [22], 21.5 nM; in test [23], 899 nM; in test [24], 130 nM.
In the case of `Cn1cc(C2=C(N3CCOCC3)C(=O)NC2=O)c2ccccc21` [RO3303031-000], the potency estimated from few doses in [25] was 327 nM; in [26], 336 nM; in test [27], 957 nM; in test [28], 1620 nM; in test [29] it was 1140 nM; in test [30] it was 887 nM.
`Cc1ccc(NC(=O)c2ccc(Cl)c(Cl)c2)cc1-c1ccc(C(=O)Nc2ccncc2)cc1` [GSK1398460A]: in [1] (compound concentrations: 100 nM and 1000 nM (sheet 'Samples'), CATDS: 1), the potency estimated from few doses was 1100 nM.
Turning to `COc1ccc(Nc2nccc(N3CCC(NC(=O)Nc4cccc(C(C)=O)c4)C3)n2)cc1` (centres unmarked) [GSK1379731A], the potency estimated from few doses in test [31] was 1580 nM; in test [6] (compound concentrations: 100 nM and 1000 nM (sheet 'Samples'), CATDS: 0.51116349982272002), 1450 nM.
`Nc1c(C(=O)c2cccc(CCS(N)(=O)=O)c2)cnn1-c1ccc(F)cc1` [RO1162009-000]: the potency estimated from few doses in test [1] (compound concentrations: 100 nM and 1000 nM (sheet 'Samples'), CATDS: 0.22426146716058901) is 1250 nM; in [32], 500 nM; in test [33], 1340 nM; in test [34] it was 1100 nM.
